Experiment [1] in a line: BSK_BT_PBMCCytotoxicity: PBMC Cytotoxicity Assessment in the BioMAP Diversity Plus: BT Assay (AID 2284225).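 Also: PBMC viability measured by Alamar Blue dye reduction fluorescence.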 The conditions noted are these: primary human B cells with PBMC. The essentials:
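PBMC (75,000/well) pretreated with compound 1 h, then activated with SEB and TSST-1 (20 ng/mL each final), incubated 90 h; Alamar Blue added 6 h, fluorescence read at 546/580 nm. Fitted relative to DMSO.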

Experiment [2] in a line: BSK_BT_Bcell_Proliferation: Viability Assessment in the BioMAP Diversity Plus: BT Assay for B cell Proliferation (AID 2284227). The conditions noted are these: primary human B cells with PBMC. The essentials:
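SRB-based protein staining (0.1% SRB after 10% TCA fixation, 560 nm) quantifies proliferation in human B cells co-cultured with PBMC, 72 h post-dosing, with signal gain scored relative to DMSO negative control.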

Read-out in experiment [3]: Interleukin 6 (IL6), IL6 (gene 3569)
The experiment can be described thus: BSK_BT_xIL6: BioMAP Diversity Plus: BT Assay for Interleukin 6 (IL6) Biomarker Activity (AID 2284228). The conditions noted are these: primary human B cells with PBMC. The essentials:
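Human B cell plus PBMC co-culture exposed to test chemical for 24 h; secreted IL-6 quantified by Luminex xMAP bead assay. Activity fitted in the positive direction against DMSO as negative control and baseline.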

Read-out in experiment [4]: Interleukin 17A (IL17A), IL17A (gene 3605)
Briefly: BSK_BT_xIL17A: BioMAP Diversity Plus: BT Assay for Interleukin 17A (IL17A) Biomarker Activity (AID 2284229). The conditions noted are these: primary human B cells with PBMC. The essentials:
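B cells co-cultured with PBMC were exposed to test chemicals, and secreted IL-17A was quantified 24 h after dosing by Luminex xMAP bead immunoassay. Activity was fitted in the gain direction against DMSO as baseline.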

Read-out in experiment [5]: Tumor necrosis factor (Homo sapiens) (UniProt P01375)
The experiment can be described thus: BSK_BT_xTNFa: BioMAP Diversity Plus: BT Assay for Tumor necrosis factor alpha (TNF-alpha) Biomarker Activity (AID 2284230). The conditions noted are these: primary human B cells with PBMC. Summed up:
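Compounds were added to a B cell plus PBMC co-culture, and after 24 h secreted TNF-alpha was quantified with Luminex xMAP technology, with responses fitted upward from the DMSO control.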

Read-out in experiment [6]: Vascular cell adhesion molecule 1 (VCAM1), VCAM1 (gene 7412)
Briefly: BSK_MyoF_VCAM1: BioMAP Diversity Plus: MyoF Assay for Vascular cell adhesion molecule 1 (VCAM1) Biomarker Activity (AID 2284231). The conditions noted are these: primary human lung fibroblasts. Summed up: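 Primary human lung fibroblasts were dosed with test chemical for 24 h, then cell-surface VCAM-1 was measured by ELISA. Activity was fitted in the positive direction against DMSO as negative control and baseline.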

Read-out in experiment [7]: Collagen I, COL1A1 (gene 1277)
Briefly: BSK_MyoF_CollagenI: BioMAP Diversity Plus: MyoF Assay for Collagen I Biomarker Activity (AID 2284238). The conditions noted are these: primary human lung fibroblasts. The essentials: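 Human lung fibroblasts were exposed to test chemical for 24 h, then Collagen I was quantified by ELISA. Activity was fitted in the increasing direction against DMSO as the negative control and baseline.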

Read-out in experiment [8]: Collagen III, COL3A1 (gene 1281)
Briefly: BSK_MyoF_CollagenIII: BioMAP Diversity Plus: MyoF Assay for Collagen III Biomarker Activity (AID 2284239). The conditions noted are these: primary human lung fibroblasts. The essentials:
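Human lung fibroblasts were dosed with chemicals and, 24 hours later, collagen III was measured by ELISA. Activity was fitted in the positive direction against the DMSO negative-control baseline.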

Read-out in experiment [9]: Interleukin 17F (IL17F), IL17F (gene 112744)
Briefly: BSK_BT_xIL17F: BioMAP Diversity Plus: BT Assay for Interleukin 17F (IL17F) Biomarker Activity (AID 2284243). The conditions noted are these: primary human B cells with PBMC. The essentials:
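B cell/PBMC co-culture (human primary), 24 h compound exposure; sIL-17F by Luminex xMAP; gain-of-signal fit vs DMSO baseline.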

Read-out in experiment [10]: Actin alpha 1 (ACTA1), ACTA1 (gene 58)
The experiment can be described thus: BSK_MyoF_ACTA1: BioMAP Diversity Plus: MyoF Assay for Actin alpha 1 (ACTA1) Biomarker Activity (AID 2284244). The conditions noted are these: primary human lung fibroblasts. Summed up:
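Lung fibroblasts, human primary, 24 h compound exposure → a-SMA ELISA. Positive-direction fit vs DMSO control.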

Read-out in experiment [11]: Secreted IgG (sIgG), gene 3500
The experiment can be described thus: BSK_BT_sIgG: BioMAP Diversity Plus: BT Assay for Secreted IgG (sIgG) Biomarker Activity (AID 2284226). The conditions noted are these: primary human B cells with PBMC. The essentials: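 Read-out: ELISA for secreted IgG after 24 h of chemical exposure in a B cell plus PBMC co-culture. Values reflect upward-direction fitting against DMSO negative controls.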

Experiment [12] in a line: CCTE_Mundy_HCI_Cortical_Synap_Neur_Matur_CellBodySpotCount: CCTE's Synaptogenesis and Neurite Maturation Assay in rat cortical cells for Cell Body Spot Count, Mundy Lab (AID 2284223). Summed up: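 Rat primary cortical cultures received AraC at DIV 5 to arrest glia, were dosed with chemical at DIV 7 with media change, and were fixed at DIV 12 (288.33 h). Synaptophysin puncta on MAP2-positive cell bodies per neuron were counted by high-content imaging versus DMSO.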

Experiment [13] in a line: CCTE_Mundy_HCI_Cortical_NOG_NeuronCount: CCTE's Neurite Outgrowth Assay in rat cortical cells for Neuron Count, Mundy Lab (AID 2284236; active = hit-call score of the fitted dose curve at least 0.9, where 1 is the maximum;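 also: neurons counted by imaging betaIII-tubulin and Hoechst stained cortical cells; cells exposed to compound for about 48 hours before fixation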). The essentials:
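Read-out: neuron number by high-content imaging of betaIII-tubulin (Alexa Fluor-488) and Hoechst-labelled rat primary cortical cells.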

Experiment [14] in a line: CCTE_Mundy_HCI_Cortical_NOG_BPCount: CCTE's Neurite Outgrowth Assay in rat cortical cells for Branch Point Count, Mundy Lab (AID 2284237). Summed up:
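Measured 50.33 h after dosing, this morphology endpoint uses rat primary cortical cultures labelled for betaIII-tubulin. Branch points are quantified by high-content imaging, with DMSO as negative control and baseline.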

A short description of experiment [15]: CCTE_Mundy_HCI_hNP1_Casp3_7: CCTE's Caspase-Glo 3/7 Assay in human neuroprogenitor cells for Apoptosis, Mundy Lab (AID 2284240). Summed up:
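Apoptosis is scored by activated caspase-3/7 luminescence in WA09-derived neural progenitor cells, measured 26.5 h after chemical dosing. Values represent gain of signal relative to DMSO vehicle.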

A short description of experiment [16]: CCTE_Mundy_HCI_hNP1_CellTiter: CCTE's Cell Titer-Glo 2 Assay in human neuroprogenitor cells for Viability, Mundy Lab (AID 2284241; active = hit-call score of the fitted dose curve at least 0.9, where 1 is the maximum). Summed up: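 Human neural progenitor cells (hNP1, WA09-derived) were plated on poly-L-ornithine/laminin and grown 40 to 44 hours at 37 °C, 5% CO2 before chemical addition. Twenty-four hours later, ATP was measured by CellTiter-Glo luminescence; loss of signal versus DMSO indicates reduced viability.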

AC50 and outcome data for seven compounds are collected here from PubChem BioAssay (EPA / NIEHS).

The structures appear in SMILES notation. Results filed as inconclusive are left out. Active and inactive are the calls of the source. The calls were made as follows, unless noted: active = hit-call score of the fitted dose curve at least 0.9, where 1 is the maximum; inactive = score below 0.9.

Tumor necrosis factor (Homo sapiens), sequence (P01375 whole entry, looked up): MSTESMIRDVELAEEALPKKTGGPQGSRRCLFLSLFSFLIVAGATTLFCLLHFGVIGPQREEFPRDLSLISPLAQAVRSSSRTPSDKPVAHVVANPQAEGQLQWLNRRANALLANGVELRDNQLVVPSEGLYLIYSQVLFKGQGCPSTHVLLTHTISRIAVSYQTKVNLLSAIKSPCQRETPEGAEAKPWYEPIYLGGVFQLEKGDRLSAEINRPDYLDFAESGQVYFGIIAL

For `O=S(=O)(C(Cl)(Cl)Cl)C(Cl)(Cl)Cl`, the AC50 was 3.65 µM (active) in experiment [1]; 2.48 µM (active) in experiment [2]; 3.85 µM (active) in experiment [3]; 3.08 µM (active) in experiment [4]; 4.36 µM (active) in experiment [5]; 3.12 µM (active) in [6]. In addition, the AC50 in experiment [7] is 3.07 µM (active); in [8] it was 4.1 µM (active); in experiment [9], 3.03 µM (active); in experiment [10] it was 2.64 µM (active).

On to `OC(Cc1ccccc1Cl)(Cn1cncn1)C1(Cl)CC1` (stereo not given), for which the result in experiment [1], in [2], in [3], in experiment [4], in [6] and in experiment [7] was inactive. For the same compound, the outcome in [8], in [9] and in experiment [10] was inactive. Moreover, the AC50 in [11] is 20 µM (active).

As to `Cc1ccccc1OP(=O)(Oc1ccccc1)Oc1ccccc1`, the outcome in experiment [1], in experiment [2], in [3], in experiment [4], in experiment [5] and in experiment [9] was inactive. Further, the AC50 is 33 µM (active) in experiment [6], 36.9 µM (active) in [7], 28.2 µM (active) in experiment [8] and 20 µM (active) in [10].

As for `c1ccc(-c2cccc(-c3ccccc3)c2)cc1`, the AC50 was 32.8 µM (active) in experiment [1]; 33.3 µM (active) in experiment [2]; 29.1 µM (active) in experiment [6]; 26.4 µM (active) in experiment [7]; 32.9 µM (active) in experiment [8]; 22.6 µM (active) in experiment [9]. For the same compound, the AC50 in [10] is 20 µM (active). Besides, the outcome in [3], in [4] and in [5] was inactive.

For the compound `CS(=O)(=O)c1ccc(C(=O)C2C(=O)CCCC2=O)c(Cl)c1COCC(F)(F)F`, the outcome in [12], in experiment [13], in experiment [14], in [15] and in experiment [16] was inactive.

For `CC(C)(C)c1cc([N+](=O)[O-])cc(C(C)(C)C)c1O`, the AC50 was 26.2 µM (active) in experiment [1]; 2.8 µM (active) in experiment [11]; 13.3 µM (active) in experiment [2]; 13.4 µM (active) in experiment [4]; 0.0556 µM (active) in experiment [8]; 13 µM (active) in [9]. Further, the result in experiment [3], in [6], in [7] and in [10] was inactive.

As to `N#CCCC(Br)(C#N)CBr` (stereo not given), the AC50 was 9.18 µM (active) in experiment [1]; 7.61 µM (active) in [11]; 6.35 µM (active) in experiment [2]; 9.34 µM (active) in experiment [3]; 7.96 µM (active) in experiment [4]; 13.9 µM (active) in [6]. The AC50 is 25.7 µM (active) in [7], 24.8 µM (active) in experiment [8], 9.32 µM (active) in experiment [9] and 12 µM (active) in [10].
